The source of these data is PubChem BioAssay (NCATS).

Values joined by “and” are separate entries in the source; they are usually repeats but may differ in a detail not shown here. Equal entries are not always repeated. Inconclusive results are not listed. More than one record can exist for a structure, and the calls need not agree. Active and inactive are the calls of the source. Calls follow the shape of the dose curve; as a rule, active = well fitted curve in the direction sought with a large enough effect; inconclusive = small, poorly fitted or top-dose-only effect, or another doubt; inactive = no such curve, though single readings can be large; an effect the other way counts as inactive or inconclusive.

In experiment [1] the target is Metallo-beta-lactamase type 2 (Klebsiella pneumoniae) (UniProt C7C422). Put plainly: qHTS to identify inhibitors of the New Delhi Metallo-beta-lactamase (NDM): assay validation screen against the NCATS LOPAC Collection (AID 1794843).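 Also: nitrocefin turnover by NDM-1 measured as 485 nm absorbance at plateau; series mostly up to about 38 µM.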 In short, it runs like this: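 NDM-1 at 2 nM final in 50 mM HEPES pH 7.0, 1 uM ZnSO4, 0.01% Tween20, preincubated with LOPAC compounds pinned in DMSO; 50 uM nitrocefin (stock) added. Hydrolysis read as absorbance at 485 nm in the plateau phase.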
Chain of Metallo-beta-lactamase type 2 (Klebsiella pneumoniae) (C7C422 whole entry, looked up): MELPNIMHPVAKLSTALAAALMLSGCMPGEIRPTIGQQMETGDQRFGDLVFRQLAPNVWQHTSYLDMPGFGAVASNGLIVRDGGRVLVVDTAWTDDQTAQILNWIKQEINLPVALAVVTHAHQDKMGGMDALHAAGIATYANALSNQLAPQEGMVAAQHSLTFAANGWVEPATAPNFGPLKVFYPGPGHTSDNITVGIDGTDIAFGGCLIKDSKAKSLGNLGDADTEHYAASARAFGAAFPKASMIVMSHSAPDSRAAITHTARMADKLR
In general terms: In qHTS, concentration-response curves come from the screen itself.

Experiment [2] addresses Glutathione peroxidase 1 (Homo sapiens) (UniProt P07203). In words: Primary qHTS Assay for Inhibitors of Recombinant Selenoprotein Glutathione Peroxidase 1 (GPX1) (AID 1845191). Also: nearly all actives have a fitted effect of over 65% in size. Also: potency is read from the fitted curve at half-maximal effect. In short, it runs like this:
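10 nM GPX1 + cpd, 30 min RT; start w/ 1 mM GSH, 0.5 mM cumene hydroperoxide, 0.5 mM NADPH, 100 nM GR, 0.01% BSA; buffer 50 mM Tris-HCl pH 7.5, 2 mM EDTA, 150 mM NaCl; Fl 340/450, 0 & 15 min.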

The target in experiment [3] is Phospholipid hydroperoxide glutathione peroxidase GPX4 (Homo sapiens) (UniProt P36969). Put plainly: Primary qHTS Assay for Inhibitors of Recombinant Selenoprotein Glutathione Peroxidase 4 (GPX4) (AID 1845192). Also: nearly all actives have a fitted effect of over 65% in size. Also: potency is read from the fitted curve at half-maximal effect. An outline of the steps: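 NADPH consumption, followed by fluorescence at 340/450 nm between 0 and 15 min, reports GPX4 activity via coupled glutathione reductase (100 nM). Enzyme 200 nM was pre-exposed to compound 30 min; 0.5 mM cumene hydroperoxide and 1 mM GSH served as substrates.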
Chain of Phospholipid hydroperoxide glutathione peroxidase GPX4 (Homo sapiens) (P36969 whole entry, looked up): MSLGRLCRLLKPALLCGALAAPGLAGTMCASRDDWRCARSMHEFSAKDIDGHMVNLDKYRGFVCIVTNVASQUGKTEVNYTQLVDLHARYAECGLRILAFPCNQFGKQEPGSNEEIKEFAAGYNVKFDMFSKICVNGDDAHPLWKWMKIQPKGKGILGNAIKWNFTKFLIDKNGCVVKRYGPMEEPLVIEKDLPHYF

The nature of experiment [4]: Quantitative High-Throughput drug screen in 47 multiple myeloma cell lines against the NCATS MIPE library collection: FR4_PLB cell viability assay (AID 1918924; also: nearly all actives have a fitted effect of over 35% in size; also: potency is read from the fitted curve at half-maximal effect). In short, it runs like this: (§1)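 Primary qHTS used for cherry-picking: cells at 500/well, library compounds for 48 h (37C, 5% CO2), luminescent ATP assay.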
A short description of experiment [5]: Quantitative High-Throughput drug screen in 47 multiple myeloma cell lines against the NCATS MIPE library collection: Delta47_JCRB cell viability assay (AID 1918925; also: nearly all actives have a fitted effect of over 45% in size; also: potency is read from the fitted curve at half-maximal effect). In short, it runs like this: (§2)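 Myeloma cells (500 per well) were exposed to MIPE 4.0 compounds by pin transfer and incubated 48 hours at 37C, 5% CO2. Viability was read as ATP by CellTiter-Glo luminescence, normalised to DMSO (100%) and media-only (0%) wells.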

Experiment [6] is described as follows: Quantitative High-Throughput drug screen in 47 multiple myeloma cell lines against the NCATS MIPE library collection: EJM_DSMZ cell viability assay (AID 1918926; also: nearly all actives have a fitted effect of over 30% in size; also: potency is read from the fitted curve at half-maximal effect). In short, it runs like this:
as §2

Experiment [7] is described as follows: Quantitative High-Throughput drug screen in 47 multiple myeloma cell lines against the NCATS MIPE library collection: AMO1_DSMZ cell viability assay (AID 1918927; also: nearly all actives have a fitted effect of over 30% in size; also: potency is read from the fitted curve at half-maximal effect). In short, it runs like this:
as §2

Experiment [8] in a line: Quantitative High-Throughput drug screen in 47 multiple myeloma cell lines against the NCATS MIPE library collection: ARP1_JJKsccF8 cell viability assay (AID 1918928; also: nearly all actives have a fitted effect of over 40% in size; also: potency is read from the fitted curve at half-maximal effect). In short, it runs like this: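 Myeloma cells at 500 per well in 1536-well format treated with MIPE 4.0 library by pin transfer for 48 h at 37C, 5% CO2. Viability from ATP luminescence (CellTiter-Glo), normalized to DMSO (100%) and media-only (0%) wells.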

Experiment [9] in a line: Quantitative High-Throughput drug screen in 47 multiple myeloma cell lines against the NCATS MIPE library collection: Karpas620_DSMZ cell viability assay (AID 1918959). Also: nearly all actives have a fitted effect of over 30% in size. Also: potency is read from the fitted curve at half-maximal effect. An outline of the steps:
as §1

Experiment [10] is described as follows: Quantitative High-Throughput drug screen in 47 multiple myeloma cell lines against the NCATS MIPE library collection: ARD_JJKsccE7 cell viability assay (AID 1918929). An outline of the steps: as §2
Experiment [11] can be described thus: Primary fluorescence-based thiol-reactive (MSTI) qHTS assay for identification of artifact compounds. (AID 1845221).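 Also: series mostly up to about 54 µM; thiol-reactive compounds lower the probe fluorescence signal; nearly all actives have a fitted effect of over 65% in size.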 In short, it runs like this: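 In PBS pH 7.4 with 2% DMSO, each compound met 4 uM MSTI for one hour at ambient temperature, shielded from light, before fluorescence detection.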
For experiment [12], the system named is Nanoluciferase (engineered Oplophorus gracilirostris luciferase). Put plainly: Primary Nanoluciferase (NLuc) qHTS assay for identification of artifact compounds. (AID 1845222). Also: series mostly up to about 54 µM. An outline of the steps:
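Compounds are pinned into diluted (1:55) conditioned medium of NLuc-expressing S16 cells and held 15 min at room temperature protected from light. Nano-Glo substrate follows, and luminescence is read 5 min later.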

Experiment [13] can be described thus: Primary redox qHTS assay for identification of artifact compounds. (AID 1845223). In short, it runs like this: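 Amplex Red (25 uM) and HRP (250 mU/mL) in HBSS, with compounds for 15 min, then 250 uM DTT for 30 min, room temperature, dark. Fluorescence 525/598 nm read; normalized to DMSO and 10 uM DA3003; Hill fit.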

Chain of Glutathione peroxidase 1 (Homo sapiens) (P07203 whole entry, looked up): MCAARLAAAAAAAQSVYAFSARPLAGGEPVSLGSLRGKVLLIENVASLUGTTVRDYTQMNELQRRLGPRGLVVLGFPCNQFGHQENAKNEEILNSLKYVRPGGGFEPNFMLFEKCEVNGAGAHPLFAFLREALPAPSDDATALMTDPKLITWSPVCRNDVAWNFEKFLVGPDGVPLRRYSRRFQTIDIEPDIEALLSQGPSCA

Regarding `CCOC(=O)C1=C[C@]2(CC)CCCN3CCc4c(n1c1ccccc41)[C@@H]32`, the compound was called inactive in [1]. For the same compound, the Potency in experiment [2] was 12.8 µM (active); in experiment [4] it was 20.9 µM (active); in [5], 10.5 µM (active); in experiment [6] it was 20.9 µM (active); in experiment [7] it was 16.6 µM (active); in experiment [8], 20.9 µM (active). Besides, the Potency in [9] is 23.5 µM (active). In addition, the Potency result in [3] is “inactive”.

In the case of `Cc1ccc(N(CC2=NCCN2)c2cccc(O)c2)cc1`, in experiment [1], the call was inactive. Further, the Potency result in [2], in [3], in [5] and in experiment [6] was “inactive” each time. The Potency in experiment [4] is 20.9 µM (active); in [7] it was 23.5 µM (active); in [8], 29.6 µM (active).

Consider `CCCC(CCC)C(=O)O`, for which, in [1], the outcome was inactive. In addition, the Potency result in experiment [2], in experiment [3], in experiment [4], in experiment [6], in experiment [7] and in [8] was “inactive” each time. In addition, the Potency entry in experiment [10] and in [9] was “inactive” in each case.

Regarding `OC(CN1CCC(Cc2ccc(F)cc2)CC1)c1ccc(Cl)cc1` (stereo unspecified), the compound was called inactive in experiment [1]. The Potency result in [2], in experiment [3], in [4], in experiment [5], in experiment [7] and in experiment [8] was “inactive” each time. For the same compound, the Potency result in experiment [10] and in experiment [9] was “inactive” each time.

For the compound `C[C@]12CCC(=O)C=C1CC[C@@H]1[C@@H]2[C@@H](O)C[C@@]2(C)[C@H]1CC[C@]2(O)C(=O)CO`, the compound was called inactive in experiment [1]. Also, the Potency entry in experiment [2] and in experiment [3] was “inactive” throughout.

Turning to `C1COC(NC(C2CC2)C2CC2)=N1`, the compound was called inactive in experiment [1]. Besides, the Potency entry in [2], in experiment [3], in [4] and in [6] was “inactive” each time.

Regarding `NNCCc1ccccc1`, the compound was called inactive in [1]. The Potency result in experiment [2], in [3], in experiment [5], in experiment [6] and in [10] was “inactive” in each case. The Potency was 6.62 µM (active) in [4], 18.7 µM (active) in experiment [7], 20.9 µM (active) in experiment [8] and 16.6 µM (active) in experiment [9].

As for `O=C1CCc2cc(OCCCCc3nnnn3C3CCCCC3)ccc2N1`, the call in experiment [1] was inactive. Moreover, the Potency result in experiment [2], in experiment [3], in experiment [4], in experiment [6], in [7] and in experiment [9] was “inactive” throughout.

Turning to `O=c1n(CCCN2CCN(c3cccc(Cl)c3)CC2)nc2ccccn12`, the call in [1] was inactive. In addition, the Potency result in experiment [2], in [3], in experiment [5], in experiment [6], in experiment [7] and in experiment [8] was “inactive” in each case. The Potency entry in experiment [9] is “inactive”.

Take `CC(C)(Sc1ccc(CCN(CCCCC2CCCCC2)C(=O)NC2CCCCC2)cc1)C(=O)O`: the compound was called inactive in experiment [1], in experiment [12] and in experiment [13]. The Potency entry in [2], in experiment [11], in experiment [7], in [10] and in experiment [9] was “inactive” throughout. The Potency entry in experiment [3] is “inactive and 6.4 µM (active)”.

Regarding `CNC[C@H](O)c1cccc(O)c1`, in experiment [1], the result was inactive. Further, the Potency entry in experiment [2], in experiment [3], in [4], in experiment [5], in [6] and in experiment [7] was “inactive” each time. Further, the Potency entry in [8] and in [10] was “inactive” throughout.
